Shown are actives, neighbours in structure and some others; about 2.4% of the full set was active somewhere.
D2 ag-1: agonists of human D2 dopamine receptor; 340,000 tested, 0.53% active; P14416; HEK293 T-REx D2 cells, calcium flux agonist mode; activation, % at 2 µM;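 active = activation over 3 SD above normal in the single-dose calcium agonist read, cut at about 30% in these data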; also: 0% is about no effect
Target sequence (P14416 whole entry, looked up): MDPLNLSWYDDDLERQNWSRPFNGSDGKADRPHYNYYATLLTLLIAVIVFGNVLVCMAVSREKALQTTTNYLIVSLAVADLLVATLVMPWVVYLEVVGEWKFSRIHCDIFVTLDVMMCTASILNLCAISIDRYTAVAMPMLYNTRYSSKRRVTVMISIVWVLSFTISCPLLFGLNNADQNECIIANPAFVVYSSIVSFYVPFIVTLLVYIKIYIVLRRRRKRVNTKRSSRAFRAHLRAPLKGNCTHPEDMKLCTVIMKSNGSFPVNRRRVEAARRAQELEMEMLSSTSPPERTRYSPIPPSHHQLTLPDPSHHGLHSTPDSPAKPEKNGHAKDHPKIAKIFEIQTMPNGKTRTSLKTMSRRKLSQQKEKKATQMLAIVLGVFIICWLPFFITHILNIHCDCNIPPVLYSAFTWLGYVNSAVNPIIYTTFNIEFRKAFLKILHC
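HEK293 Trex D2 cells, tetracycline-induced, o/n 30 C 5% CO2; no-wash Ca dye, RT 30–90 min; 10-cycle baseline, 23 nl cpd added, kinetic Ca read 180 s; agonist hits = positive Ca response.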
D2 ag-2: activates the human D2 dopamine receptor; DiscoveRx PathHunter D2 beta-arrestin, luminescence, 90 min; 100% = 57 uM dopamine signal; P14416; activation, % (no concentration beside the values); 360,000 tested, 0.084% active; AID 624465; in the data active = activation above about 40%; inconclusive = between about 15% and that limit
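Agonist mode: compounds alone added to overnight-plated D2 PathHunter cells for 90 min at 37 C, with 57 uM final dopamine (EC100) defining full response. Beta-arrestin recruitment detected by chemiluminescent reagent, read after 1 h at ambient temperature.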
D2 PAM-1: positive allosteric modulators of human D2 dopamine receptor | P14416 | HEK293 T-REx D2, calcium flux, EC20 dopamine potentiation | potentiation, % at 10 µM | 340,000 tested, 0.34% active | AID 485347;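 active = potentiation over 3 SD above the plate norm, cut at about 30% in these data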; also: 0% is about no effect
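Calcium flux readout, no-wash dye, 1 read/s. Inducible HEK293 Trex D2 line, overnight 30 C. Compound alone 180 s (agonist flags), then EC20 dopamine, another 180 s to score potentiation.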
D2 PAM-2: positive allosteric modulators of human D2 dopamine receptor. DiscoveRx D2 beta-arrestin cells, luminescence, 90 min; 100% = 57 uM dopamine signal. potentiation, % (no concentration beside the values). 360,000 tested, 0.23% active. AID 624464; in the data active = potentiation above about 50%; inconclusive = mostly about 30% to 49%
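D2 cells co-treated with compound plus 50 nM dopamine (EC20) for 90 min at 37 deg C to detect potentiation. Beta-arrestin recruitment was read as enzyme-fragment luminescence after 1 h at ambient temperature. Full response was set by 57 uM dopamine.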
D2 antagonist: D2 dopamine receptor (human) antagonism | HEK293 TREx D2 cells, calcium flux, dopamine EC80 | inhibition, % at 10 µM | 340,000 tested, 2% active; in the data active = inhibition above about 30%; inactive = below that, where a call was filed; also: 0% is about no effect
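Cells plated overnight at 30 C with tetracycline; no-wash calcium dye, 30–90 min RT; 10 s baseline; compound pinned; 180 s read; EC80 dopamine added; another 180 s read.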
* marks the source's active call; other numbers are inactive results.

`O=C(NCCCN1CCc2ccccc2C1)Nc1ccc(Br)cc1` gave D2 ag-1 0.1, D2 ag-2 0.5, D2 PAM-1 -18.9, D2 PAM-2 -34.1 and D2 antagonist 30.7*.
Cc1oc(-c2ccc(C(=O)NCc3ccc(Cl)cc3)cc2)nc1CS(=O)(=O)c1ccccc1 was read as D2 ag-1 0.8 and D2 PAM-1 -3.4.
`COc1ccc(-c2noc(-c3ccco3)n2)cc1OC` gave D2 ag-1 0.8, D2 ag-2 -0.2, D2 PAM-1 36.2*, D2 PAM-2 5.9 and D2 antagonist -6.1.
For CC(C)(C)c1ccc(C(=O)O/N=C(\N)c2ccccc2)cc1 the results were D2 ag-1 1.1, D2 ag-2 40.1*, D2 PAM-1 -4.2, D2 PAM-2 19.0 and D2 antagonist 26.9.
Screening COC(=O)c1ccsc1NC(=O)CSc1nnnn1-c1ccccc1SC returned D2 ag-1 0.4, D2 ag-2 0.8, D2 PAM-1 37.5*, D2 PAM-2 -3.6 and D2 antagonist -0.5.
`COc1ccc(NS(=O)(=O)c2c(C)cc(C)cc2C)cc1` gave D2 ag-1 0.6, D2 ag-2 -1.2, D2 PAM-1 -4.7, D2 PAM-2 10.8 and D2 antagonist 33.5*.
Screening COc1ccc(S(=O)(=O)Nc2ccc(Oc3ncccn3)c(Cl)c2)cc1 returned D2 ag-1 1.1, D2 ag-2 -1.8, D2 PAM-1 -8.7, D2 PAM-2 3.8 and D2 antagonist -6.3.
Screening O=C(c1ccccc1)c1ccc(Cn2cc(CCCO)nn2)cc1 returned D2 ag-1 -0.5, D2 ag-2 -0.7, D2 PAM-1 6.1, D2 PAM-2 -11.7 and D2 antagonist 4.7.
Screening CCOC(=O)N1CCN(C(=O)CSc2nnc(COc3ccccc3)o2)CC1 returned D2 ag-1 -1.7, D2 ag-2 0.5, D2 PAM-1 -8.5, D2 PAM-2 -0.4 and D2 antagonist 2.3.
NS(=O)(=O)c1ccc(NC(=O)/C=C/c2cccc(Cl)c2)cc1 was read as D2 ag-1 0.2, D2 ag-2 6.2, D2 PAM-1 -11.0, D2 PAM-2 -9.9 and D2 antagonist 35.2*.
O=C1Nc2ccccc2CCc2ccccc21 was read as D2 ag-1 0.4, D2 ag-2 1.7, D2 PAM-1 -2.3, D2 PAM-2 -0.3 and D2 antagonist 35.8*.
For CCC(=O)N1CCc2cc(S(=O)(=O)NCCC(=O)N3CCc4ccccc4C3)ccc21 the results were D2 ag-1 -1.8, D2 ag-2 0.2, D2 PAM-1 10.5, D2 PAM-2 3.4 and D2 antagonist -10.9.
`CN(C)c1ccc(/C=C/C(=O)c2ccc(O)cc2)cc1` gave D2 ag-2 4.3 and D2 PAM-2 0.0.
Screening O=C(CNc1cccc([N+](=O)[O-])c1)NCCCc1ccccc1 returned D2 ag-1 -0.4, D2 ag-2 -3.6, D2 PAM-1 -10.5, D2 PAM-2 -5.7 and D2 antagonist 11.4.
Screening CC1(C)C=C(c2ccc(C=O)s2)CC(C)(C)N1 returned D2 ag-1 0.3, D2 ag-2 -1.0, D2 PAM-1 6.3, D2 PAM-2 -13.1 and D2 antagonist 33.6*.
For O=C(CN1CCCCCC1)Nc1ccc(Br)cn1 the results were D2 ag-1 -1.5, D2 ag-2 -5.1, D2 PAM-1 12.0, D2 PAM-2 -2.6 and D2 antagonist 41.3*.
`O=c1cc(-c2c(F)c(F)c(F)c(F)c2F)oc2c(F)c(F)c(F)c(F)c12` gave D2 ag-1 17.6, D2 PAM-1 -11.9 and D2 antagonist 56.5*.
`Oc1ccccc1N1CCN(Cc2ncc(-c3ccccc3)o2)CC1` gave D2 ag-1 0.6, D2 ag-2 -2.7, D2 PAM-1 -34.7, D2 PAM-2 -15.3 and D2 antagonist 56.9*.
`O=C1C=C(Nc2ccc(F)cc2)c2ccccc2C1=O` gave D2 ag-1 0.0, D2 ag-2 9.2, D2 PAM-1 4.1, D2 PAM-2 50.5* and D2 antagonist 8.3.
`COc1cc(NCCCC(C)N)c2ncccc2c1` (stereo not given) gave D2 ag-1 -3.0, D2 ag-2 6.0, D2 PAM-1 9.2, D2 PAM-2 4.3 and D2 antagonist 2.3.
O=C(NC1CCN(Cc2ccccc2)CC1)C12CC3CC(CC(C3)C1)C2 was read as D2 ag-1 1.0, D2 ag-2 -2.1, D2 PAM-1 -28.9, D2 PAM-2 -15.9 and D2 antagonist 32.0*.
Screening CC1CCCN(CCOCCOc2ccc(Br)cc2Cl)C1 (stereo not given) returned D2 ag-1 0.7, D2 ag-2 0.3, D2 PAM-1 -27.4, D2 PAM-2 -41.5 and D2 antagonist 51.6*.
`COC(=O)NC(=S)Nc1ccc(Oc2ccc(Cl)cc2)c(Cl)c1` gave D2 ag-1 1.1, D2 ag-2 -2.5, D2 PAM-1 -10.4, D2 PAM-2 -5.9 and D2 antagonist 2.1.
`Clc1ccc(OCc2nnc(-c3ccccc3Br)o2)cc1` gave D2 ag-1 0.5, D2 ag-2 -0.8, D2 PAM-1 -1.2, D2 PAM-2 0.4 and D2 antagonist 36.4*.
Screening Cn1c(=NC(=O)c2ccc(S(=O)(=O)N3CCCc4ccccc43)cc2)sc2cc(S(C)(=O)=O)ccc21 returned D2 ag-1 -0.2, D2 ag-2 -0.8, D2 PAM-1 -2.3, D2 PAM-2 7.0 and D2 antagonist -6.3.
Screening CCCSc1nc(=S)n(Cc2ccccc2)c(C)c1C(C)=O returned D2 ag-1 -0.8, D2 ag-2 6.1, D2 PAM-1 -7.6, D2 PAM-2 -3.7 and D2 antagonist 43.1*.
Screening COc1ccc(-c2cc(-c3ccc(C)cc3)nc3c2COc2ccccc2-3)cc1 returned D2 ag-1 -0.1 and D2 PAM-1 -2.8.
`Cc1cc(C)c(C)c(OCCOCCN2CCN(C)CC2)c1` gave D2 ag-1 -1.1, D2 ag-2 -5.3, D2 PAM-1 2.9, D2 PAM-2 -23.1 and D2 antagonist -11.9.
For CC1CCN(C(=O)CSc2c3c(nc4ccc(Cl)cc24)CCCC3)CC1 the results were D2 ag-1 -0.2 and D2 PAM-1 18.6.
